Compound activity from PubChem BioAssay.
BoNT F protease – blocks Botulinum neurotoxin F light chain protease. inhibition, % at 10 µM. Multiplex microsphere protease cleavage assay, flow cytometry. AID 588497. actives 0.22% (n = 360,000); in the data active means inhibition above about 35%, passing the limit was not always enough; inconclusive means no clear call, values can overlap the other calls
BoNT A protease – blocks Botulinum neurotoxin A light chain protease; multiplex microsphere protease substrate cleavage, flow cytometry; inhibition, % at 10 µM; actives 0.17% (n = 360,000)
Anthrax LF prot – inhibitors of Bacillus anthracis lethal factor protease. actives 0.12% (n = 360,000). inhibition, % at 10 µM. multiplex microsphere protease cleavage assay, LF. P15917
Target sequence (P15917 whole entry, looked up): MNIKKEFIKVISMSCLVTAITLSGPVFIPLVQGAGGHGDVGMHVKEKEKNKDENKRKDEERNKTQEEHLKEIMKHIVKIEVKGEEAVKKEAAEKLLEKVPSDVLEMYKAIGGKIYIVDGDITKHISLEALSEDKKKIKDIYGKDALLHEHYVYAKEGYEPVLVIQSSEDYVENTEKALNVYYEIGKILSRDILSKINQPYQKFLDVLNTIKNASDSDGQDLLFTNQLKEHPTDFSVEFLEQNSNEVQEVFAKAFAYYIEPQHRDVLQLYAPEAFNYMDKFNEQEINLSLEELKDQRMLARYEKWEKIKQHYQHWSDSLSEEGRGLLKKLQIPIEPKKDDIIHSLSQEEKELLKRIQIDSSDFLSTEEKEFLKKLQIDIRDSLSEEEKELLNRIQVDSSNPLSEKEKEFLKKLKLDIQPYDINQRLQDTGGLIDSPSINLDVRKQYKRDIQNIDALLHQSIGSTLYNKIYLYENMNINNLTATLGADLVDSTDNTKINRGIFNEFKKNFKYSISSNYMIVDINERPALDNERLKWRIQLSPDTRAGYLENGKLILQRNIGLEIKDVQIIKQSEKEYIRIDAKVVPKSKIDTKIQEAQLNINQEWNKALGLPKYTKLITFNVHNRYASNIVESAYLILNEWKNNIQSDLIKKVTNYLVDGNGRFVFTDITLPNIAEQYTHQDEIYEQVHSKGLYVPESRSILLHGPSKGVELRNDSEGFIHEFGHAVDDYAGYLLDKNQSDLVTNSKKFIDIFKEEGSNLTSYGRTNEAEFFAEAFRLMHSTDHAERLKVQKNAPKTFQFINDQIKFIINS
MazEF act – activators of E. coli MazEF toxin-antitoxin RNase; P0AE70; FAM/BHQ RNA-DNA oligo cleavage fluorescence, 5 h; activation, % at 20 µM; actives 0.32% (n = 350,000); in the data active means activation above about 50%
Autofluor counter – compound fluorescence in toxin protease inhibitor counterscreen | compound autofluorescence counterscreen, microsphere flow cytometry; active compounds read high | fluorescence intensity (concentration not given with the values) | actives 3.1% (n = 360,000) | AID 624483; in the data active means fluorescence intensity above about 16000; inconclusive means no clear call, values can overlap the other calls
A number is an active result; 0 = inactive; ? = inconclusive; - = no result shown. This is a sample that favours compounds with a hit; in the whole collection about 3.6% have one here. Unless noted, no stated cut-off is given here; in the data, active means inhibition above about 30%; inconclusive means no clear call, values can overlap the other calls; inactive means below that.

SMILES	BoNT F protease	BoNT A protease	Anthrax LF prot	MazEF act	Autofluor counter
CCOC(=O)Cn1c(C)nc2ccccc21	0	0	0	0	0
CN1CCN(NC(=S)NC2CCCC2)CC1	0	0	0	0	0
COc1cccc(C2C(C(=O)OC(C)C)=C(C)Nc3ncnn32)c1 (stereo not given)	0	?	0	0	20726
O=C(CN1CCN(C(=O)CN2C(=O)NC3(CCCC3)C2=O)CC1)Nc1cccc(F)c1	0	0	0	0	0
COCCNC(=O)c1ccccc1NC(=O)CN(c1ccc2c(c1)OCO2)S(C)(=O)=O	0	0	0	0	0
COCCNC(=O)CSc1nc2cc3c(cc2c(=O)n1Cc1ccco1)OCO3	0	0	0	0	0
O=C(NC1CCCC1)C(c1ccncc1)N(C(=O)Cn1nnc(-c2ccccc2F)n1)c1cccc(F)c1 (stereo not given)	0	0	0	0	0
Cc1cc(C)cc(NC(=O)CC2NCCNC2=O)c1 (stereo not given)	0	?	0	0	16440
COc1ccc(CN2C(=O)c3cccnc3C2Nc2cc(Cl)ccc2OC)cc1 (stereo not given)	0	0	0	0	21495
Cc1ccc(CNC(=O)C(=O)NCC2CCCN2S(=O)(=O)c2cc(C)ccc2C)cc1 (stereo not given)	0	0	0	0	0
CCCCCn1c(CN(C)Cc2ccccc2)nc2c1c(=O)n(C)c(=O)n2C	0	0	0	0	23164
CSc1nncn1/N=C/c1ccc2c(c1)OCO2	0	0	0	0	23493
CN(C(=O)CSc1nc2ccccc2o1)C1CCCCC1	-	-	-	0	-
Cn1cccc1/C=N/NC(=O)Cc1cccs1	?	0	43.0	0	0
CCn1c2ccc(OC)cc2c2nc3ccccc3nc21	-	-	-	0	-
CCn1c(SCC(=O)NNC(=O)c2ccco2)nnc1-c1ccco1	0	0	0	0	0
COCCn1c(-c2ccc3ccccc3c2)nc2c1c(=O)[nH]c(=O)n2CC(C)C	0	0	0	0	0
CCc1ccc(OCC(=O)Nc2ccc3c(c2)COC3=O)cc1	0	0	0	0	0
CCOC(=O)n1c(=O)oc2cc(S(=O)(=O)N3CCCCC3)ccc21	0	0	0	0	23136
CS(=O)(=O)N(CC(=O)N1CCN(c2ccc(F)cc2)CC1)c1ccc(F)c(Cl)c1	0	?	0	0	24225
COc1cc(NC(=O)C2CC(c3cccc(OC)c3OC)=NO2)cc(OC)c1OC (stereo not given)	0	0	0	0	22158
CCN1CCN(C(c2cccs2)C(C)NC(=O)c2ccco2)CC1 (stereo not given)	0	0	0	0	23437
NC(=O)c1cc(S(=O)(=O)NC2CCCCC2)co1	0	?	0	0	22647
Cc1nn(-c2cc(N3CCNCC3)ccc2[N+](=O)[O-])c(=O)c2ccccc12	0	0	0	0	0
O=C(COC(=O)c1ccc2ccccc2n1)c1ccc(F)cc1	0	0	0	0	0
SMILES	BoNT F protease	BoNT A protease	Anthrax LF prot	MazEF act	Autofluor counter
O=C(Nc1ccc(Cl)c(C(F)(F)F)c1)NC1CC2CCCC(C1)N2Cc1ccccc1 (stereo not given)	-	-	-	159	-
Clc1ccc(OCCCc2nc(-c3ccncc3)no2)c(Cl)c1	0	0	0	0	0
O=C(CCNC(=O)C1CCN(S(=O)(=O)c2ccccc2)CC1)Nc1ccccc1	0	0	0	0	0
COc1ccc(CN2C(=O)CCC2(C)C(=O)NCc2cccnc2)c(OC)c1 (stereo not given)	0	?	0	0	22905
CN(C)S(=O)(=O)c1ccc(C(=O)NCCOc2ccc(F)cc2)cc1	0	0	0	0	24248
CC(C)N1CC2(CC(c3ccccc3C(F)(F)F)=NO2)CN1C(=O)c1ccco1 (stereo not given)	0	0	0	0	0
Brc1ccc(-c2nn3c(-c4ccco4)nnc3s2)o1	0	?	0	0	22193
CCOc1ccc(NC(=O)NC2(C(=O)NCc3ccco3)CCCCC2)cc1	0	0	0	0	0
Cc1nc2c(ccc3nc(NC(=O)c4ccc5c(c4)OCCO5)sc32)s1	0	0	0	73	0
COc1ccc(C2C(C(=O)Nc3ccccc3OC)=C(C)Nc3ncnn32)cc1 (stereo not given)	0	0	0	0	0
COc1cccc(C2Nc3ccccc3NC3=C2C(=O)CC(C)(C)C3)c1OC (stereo not given)	?	0	0	0	0
CCCN(CCC)CCNS(=O)(=O)c1ccc2c(c1)oc(=O)n2C	0	?	0	0	22046
COCCCNC(=O)c1ccc(N2CCCC2)c(NS(=O)(=O)c2ccc(C)cc2)c1	0	0	0	0	24938
CCCCn1c(SCC(=O)NCc2ccccc2)nc2ccc(N3CCOCC3)cc2c1=O	0	0	0	0	0
COc1ccc(C2SCC(=O)Nc3c2c(=O)[nH]n3C2CCCCCC2)cc1 (stereo not given)	0	0	0	0	0
CCOC(=O)c1ccc(NC(=O)CCNS(=O)(=O)c2ccc3c(c2)oc(=O)n3C)cc1	0	0	0	0	23217
O=C(NC1CC1)C1=C[C@H](c2ccc(C(F)(F)F)cc2)C[C@H](OCc2ccc(CO)cc2)O1	0	0	0	199	0
OCCN1CCN(c2ncnc3c2ncn3[C@H]2CN(Cc3ccncc3)C[C@@H](CO)O2)CC1	0	0	0	-	0
COC(=O)C1=CN(C(C)C)C=C(C(=O)OC)C1c1cc(Br)c(OC)c(OC)c1	0	0	0	0	23675
Cc1ccc(NC(=O)CSc2nsc(SCC(=O)Nc3ccc(C)cc3C)c2C#N)c(C)c1	0	0	0	0	0
CC1CCN(C(=O)CSc2nc(C(C)C)nc3c2c(=O)n(C)c(=O)n3C)CC1	0	0	0	0	0
Cc1ccccc1OCC(=O)Nc1ccc2c(c1)COC2=O	0	0	0	0	20173
CCCC(C(=O)NC1CCCC1)N(C(=O)Cn1nnc(-c2ccc(C)o2)n1)c1ccccc1F (stereo not given)	0	0	0	0	0
CCOC(=O)Cn1nc(C)n(-c2ccccc2)c1=O	0	0	0	0	22724
NC(=O)CSc1nnc(-c2ccc(S(=O)(=O)N3CCCCC3)cc2)n1-c1ccccc1	0	0	0	0	0
SMILES	BoNT F protease	BoNT A protease	Anthrax LF prot	MazEF act	Autofluor counter
CCOC(=O)c1ccc(OCCOc2cccc(C)c2)cc1	?	0	0	0	0
O=C(/C=C/[C@H]1O[C@@H](n2ccc(=O)[nH]c2=O)[C@H](O)[C@@H]1O)NCc1cccnc1	0	0	0	-	0
CCCN(CCO)Cc1cccc(Cl)c1	0	0	0	0	16966
Cc1ccc(-n2c(Cn3nc(C(F)(F)F)cc3C)n[nH]c2=S)cc1	0	?	0	0	17459
CCOC(=O)CNC(=O)C1(c2ccccc2)CCCC1	0	0	0	0	16511
CCOC(=O)c1[nH]c(=S)n(-c2ccccc2)c1C(=O)OCC	0	0	0	0	0
CCCN(CCC)C(C(=O)Nc1cccc(OC)c1)c1ccccc1 (stereo not given)	0	0	0	0	22137
O=C(c1[nH]c(C(F)(F)F)nc1-c1ccccc1)N1CCN(c2ncccc2C(F)(F)F)CC1	0	0	0	-	0
CCCCOc1ccc(Cl)cc1CSc1nnc(CC)n1N	0	0	0	0	24086
